In PubChem BioAssay (EPA / NIEHS):
“And” between values parts separate entries of the source, which are not always exact repeats. Identical values can stand only once. Results filed as inconclusive are left out. Some structures have more than one record in an assay (separate samples or runs), and their calls can disagree. The source made the active and inactive calls. Rule for the calls, unless noted: active = hit-call score of the fitted dose curve at least 0.9, where 1 is the maximum; inconclusive = response in the unintended direction; inactive = score below 0.9.

Legend:
[1] = molecular target: Retinoic acid receptor RXR-alpha (Homo sapiens) (UniProt P19793); assay: OT_NURR1_NURR1RXRa_0480: Odyssey Thera (OT) 8-hour HEK293T Protein Complementation Assay for Nurr1/retinoid X receptor (RXR) (AID 2283385)
Sequence of Retinoic acid receptor RXR-alpha (Homo sapiens) (P19793 whole entry, looked up, the tested form may be a part): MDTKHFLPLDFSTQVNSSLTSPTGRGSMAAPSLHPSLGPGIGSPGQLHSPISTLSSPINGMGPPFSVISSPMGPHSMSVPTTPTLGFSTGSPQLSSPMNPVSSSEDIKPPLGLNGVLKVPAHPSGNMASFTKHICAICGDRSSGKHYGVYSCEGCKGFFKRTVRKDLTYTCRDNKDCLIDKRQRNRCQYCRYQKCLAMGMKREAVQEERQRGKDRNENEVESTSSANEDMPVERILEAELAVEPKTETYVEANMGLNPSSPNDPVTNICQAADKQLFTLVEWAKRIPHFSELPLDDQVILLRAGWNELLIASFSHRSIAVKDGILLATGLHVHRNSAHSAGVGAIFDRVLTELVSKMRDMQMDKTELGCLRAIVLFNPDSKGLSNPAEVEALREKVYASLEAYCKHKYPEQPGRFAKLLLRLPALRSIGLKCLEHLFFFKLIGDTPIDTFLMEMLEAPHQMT
Method in brief: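 8 h compound exposure, HEK293T; Nurr1/RXRα fragment complementation; fluorescence intensity; positive fitting direction vs DMSO baseline.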

[2] = molecular target: Retinoic acid receptor RXR-alpha (Homo sapiens) (UniProt P19793); assay: OT_NURR1_NURR1RXRa_1440: Odyssey Thera (OT) 24-hour HEK293T Protein Complementation Assay for Nurr1/retinoid X receptor (RXR) (AID 2283386)
Method in brief: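 Interaction of Nurr1 with RXRα brings fused reporter fragments together in human HEK293T cells, restoring a functional reporter. Fluorescence intensity is measured 24 h after chemical treatment, and values are analysed in the positive direction against DMSO.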

[3] = molecular target: Peroxisome proliferator-activated receptor gamma (Homo sapiens) (UniProt P37231); assay: OT_PPARg_PPARgSRC1_0480: Odyssey Thera (OT) 8-hour Protein-Complementation Assay for Peroxisome Proliferator-activated Receptor Gamma / SRC-1 Co-activator (AID 2283387)
Sequence of Peroxisome proliferator-activated receptor gamma (Homo sapiens) (P37231 whole entry, looked up, the tested form may be a part): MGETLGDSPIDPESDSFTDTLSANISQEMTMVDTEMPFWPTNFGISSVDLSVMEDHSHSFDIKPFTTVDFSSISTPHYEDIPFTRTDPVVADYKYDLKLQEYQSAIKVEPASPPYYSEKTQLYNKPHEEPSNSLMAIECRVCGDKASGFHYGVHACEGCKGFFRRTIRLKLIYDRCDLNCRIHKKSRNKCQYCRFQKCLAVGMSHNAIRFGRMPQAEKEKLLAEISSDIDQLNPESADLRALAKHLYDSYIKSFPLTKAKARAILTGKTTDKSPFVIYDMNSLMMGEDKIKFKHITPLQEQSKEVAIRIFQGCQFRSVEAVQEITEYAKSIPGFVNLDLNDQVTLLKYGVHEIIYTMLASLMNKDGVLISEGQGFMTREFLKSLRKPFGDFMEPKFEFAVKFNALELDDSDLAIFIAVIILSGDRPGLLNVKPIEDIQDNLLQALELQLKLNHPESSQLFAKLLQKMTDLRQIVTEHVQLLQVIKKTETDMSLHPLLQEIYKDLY
Method in brief: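 Protein-fragment complementation in HEK293T: Venus YFP halves (residues 1-158, 159-239, mutated to IFP1/IFP2) fused to PPARg/SRC-1. 8 h exposure; N/C ratio at 488 nm; DMSO negative control.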

[4] = molecular target: Peroxisome proliferator-activated receptor gamma (Homo sapiens) (UniProt P37231); assay: OT_PPARg_PPARgSRC1_1440: Odyssey Thera (OT) 24-hour Protein-Complementation Assay for Peroxisome Proliferator-activated Receptor Gamma/ SRC-1 Co-activator (AID 2283388)
Method in brief: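 HEK293T cells transiently transfected with PPARg and SRC-1 fused via (Gly4Ser)2 linker to split Venus YFP fragments (IFP1/IFP2) were dosed 24 h; fixed, Draq5-stained, imaged at 488/635 nm; nuclear/cytoplasmic fluorescence ratio scored versus DMSO baseline, gain-of-signal.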

[5] = read-out: Tumor necrosis factor receptor superfamily member 6 (Homo sapiens) (UniProt P25445); assay: LTEA_HepaRG_FAS: Life Technologies and Expression Analysis (LTEA) Assay for Fas cell surface death receptor (FAS) using HepaRG (AID 2283447; active = hit-call score of the fitted dose curve at least 0.9, where 1 is the maximum; inactive = score below 0.9); settings: mRNA level, 48 h; actives raise or lower the signal
Method in brief: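 FAS transcript level was measured by TaqMan qRT-PCR against three housekeeping genes after 48 h chemical exposure. Cells were HepaRG, 0.5% DMSO vehicle, with a top concentration of 100 uM and half-log dilutions over eight points, in duplicate.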

[6] = read-out: Fatty acid synthase (Homo sapiens) (UniProt P49327); assay: LTEA_HepaRG_FASN: Life Technologies and Expression Analysis (LTEA) Assay for Fatty Acid Synthase (FASN) using HepaRG (AID 2283448; active = hit-call score of the fitted dose curve at least 0.9, where 1 is the maximum; inactive = score below 0.9); settings: mRNA level, 48 h; actives raise or lower the signal
Method in brief: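 FASN expression changes, up or down relative to 0.5% DMSO, were measured by qRT-PCR in human HepaRG cells after 48 h treatment with chemicals at eight concentrations (half-log steps from 100 uM).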

[7] = read-out: Cyclin D2 (CCND2), CCND2 (gene 894); assay: LTEA_HepaRG_CCND2: Life Technologies and Expression Analysis (LTEA) Assay for Cyclin D2 (CCND2) using HepaRG (AID 2283449; active = hit-call score of the fitted dose curve at least 0.9, where 1 is the maximum; inactive = score below 0.9); settings: mRNA level, 48 h; actives raise or lower the signal
Method in brief: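 Read-out is CCND2 mRNA level measured by qRT-PCR in human HepaRG liver cells and normalised to three housekeeping genes. Chemicals were applied for 48 h at up to 100 uM, with gain or loss fitted relative to 0.5% DMSO.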

[8] = read-out: Cyclin Dependent Kinase Inhibitor 1A (CDKN1A), CDKN1A (gene 1026); assay: LTEA_HepaRG_CDKN1A: Life Technologies and Expression Analysis (LTEA) Assay for Cyclin Dependent Kinase Inhibitor 1A (CDKN1A) using HepaRG (AID 2283450; active = hit-call score of the fitted dose curve at least 0.9, where 1 is the maximum; inactive = score below 0.9); settings: mRNA level, 48 h; actives raise or lower the signal
Method in brief: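 Differentiated human HepaRG cells, pre-cultured 48 h, were exposed in duplicate for 48 h in serum-free induction medium to eight half-log concentrations up to 100 uM (0.5% DMSO). CDKN1A mRNA was measured by qRT-PCR, normalized to ACTB/GAPDH/POLR2A, bidirectionally fitted versus DMSO.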

[9] = CEETOX_H295R_11DCORT: CeeTox H295R High-throughput Steroidogenesis Assay for 11-Deoxycortisol (11DCORT) (AID 2283432; active = hit-call score of the fitted dose curve at least 0.9, where 1 is the maximum; inactive = score below 0.9;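 for AC50: 11-deoxycortisol secreted into the medium measured by LC-MS/MS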); settings: actives raise or lower the signal
Method in brief: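 Adrenal carcinoma line H295R, run per OECD 456 with minor changes, was forskolin-stimulated (10 uM, 48 h) before a 48 h chemical exposure at 0.1% DMSO. Secreted 11-deoxycortisol was quantified by HPLC-MS/MS.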

[10] = CEETOX_H295R_OHPREG: CeeTox H295R High-throughput Steroidogenesis Assay for OH-Pregnenolone (OHPREG) (AID 2283434; active = hit-call score of the fitted dose curve at least 0.9, where 1 is the maximum; inactive = score below 0.9); settings: actives raise or lower the signal
Method in brief: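 Hormone levels in spent medium were measured by tandem mass spectrometry following liquid-liquid extraction. Cells (H295R) had been forskolin-stimulated (10 uM, 48 h) before a 48 h chemical exposure at 0.1% DMSO, with activity fitted in both directions against DMSO.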

[11] = CEETOX_H295R_OHPROG: CeeTox H295R High-throughput Steroidogenesis Assay for OH-Progesterone (OHPROG) (AID 2283435; active = hit-call score of the fitted dose curve at least 0.9, where 1 is the maximum; inactive = score below 0.9;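 for AC50: 17alpha-hydroxyprogesterone secreted into medium measured by HPLC-MS/MS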); settings: actives raise or lower the signal
Method in brief: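 H295R, 10 uM forskolin prestim 48 h; cmpd in 0.1% DMSO 48 h; medium MTBE-extracted, HPLC-MS/MS for OH-progesterone; 7-pt std curve; bidirectional fit vs DMSO; MTT viability, chemicals diluted until viability >/=70%.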

[12] = CEETOX_H295R_CORTIC: CeeTox H295R High-throughput Steroidogenesis Assay for Corticosterone (CORTIC) (AID 2283437; active = hit-call score of the fitted dose curve at least 0.9, where 1 is the maximum; inactive = score below 0.9;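 note: corticosterone secreted into medium quantified by mass spectrometry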); settings: actives raise or lower the signal
Method in brief: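 Corticosterone secreted into medium is measured by reverse-phase HPLC with tandem MS following liquid-liquid extraction. Cells are forskolin-stimulated (10 uM, 48 h) before 48 h test exposure; activity fitted in both directions against DMSO.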

[13] = CEETOX_H295R_CORTISOL: CeeTox H295R High-throughput Steroidogenesis Assay for Cortisol (AID 2283438; active = hit-call score of the fitted dose curve at least 0.9, where 1 is the maximum; inactive = score below 0.9;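 note: cortisol secreted into medium quantified by LC-MS/MS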); settings: actives raise or lower the signal
Method in brief: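 Forskolin 10 uM 48 h prestim → test cmpd in DMSO (0.1% final) 48 h → medium MTBE-extracted → LC-MS/MS cortisol vs 7-pt std curve. Gain/loss of signal fitted vs DMSO. MTT viability in same wells.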

[14] = CEETOX_H295R_DOC: CeeTox H295R High-throughput Steroidogenesis Assay for DOC (AID 2283439; active = hit-call score of the fitted dose curve at least 0.9, where 1 is the maximum; inactive = score below 0.9); settings: actives raise or lower the signal
Method in brief: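 Readout: 11-deoxycorticosterone in culture medium by reverse-phase C18 HPLC with ESI+ tandem MS after MTBE extraction. Cells: H295R, forskolin-primed (10 uM, 48 h), chemical-treated 48 h; DMSO 0.1% final. Activity fitted bidirectionally versus DMSO.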

[15] = CEETOX_H295R_ESTRADIOL: CeeTox H295R High-throughput Steroidogenesis Assay for Estradiol (AID 2283440; active = hit-call score of the fitted dose curve at least 0.9, where 1 is the maximum; inactive = score below 0.9;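 note: estradiol secreted into medium quantified by LC-MS/MS after dansyl derivatisation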); settings: actives raise or lower the signal
Method in brief: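 H295R adrenocortical cells were prestimulated with 10 uM forskolin for 48 h, then exposed to test chemical in 0.1% DMSO for 48 h. Medium estradiol was extracted with MTBE, dansyl-derivatized and quantified by HPLC-MS/MS; bidirectional fit versus DMSO.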

[16] = CEETOX_H295R_ESTRONE: CeeTox H295R High-throughput Steroidogenesis Assay for Estrone (AID 2283441; active = hit-call score of the fitted dose curve at least 0.9, where 1 is the maximum; inactive = score below 0.9;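 note: estrone secreted into medium measured by LC-MS/MS after dansyl derivatization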); settings: actives raise or lower the signal
Method in brief: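 H295R cells prestimulated 48 h with 10 uM forskolin, then exposed 48 h to chemicals in 0.1% DMSO final; estrone in medium extracted with MTBE, dansyl-derivatized, quantified by HPLC-MS/MS; bidirectional fitting versus DMSO, viability by MTT.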

[17] = CEETOX_H295R_PROG: CeeTox H295R High-throughput Steroidogenesis Assay for Progesterone (PROG) (AID 2283442; active = hit-call score of the fitted dose curve at least 0.9, where 1 is the maximum; inactive = score below 0.9;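 for AC50: human H295R adrenal cells primed with 10 µM forskolin before dosing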); settings: actives raise or lower the signal
Method in brief: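 H295R human adrenal cells were prestimulated with 10 uM forskolin for 48 h, then exposed to test chemical (0.1% DMSO final) for 48 h. Medium progesterone was MTBE-extracted and quantified by HPLC-MS/MS, with bidirectional fitting against DMSO.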

[18] = molecular target: Bile acid receptor (Homo sapiens) (UniProt Q96RI1); assay: OT_FXR_FXRSRC1_0480: Odyssey Thera (OT) 8-hour HEK293T Protein-Complementation Assay for Farnesoid X receptor/SRC-1 Co-activator (AID 2283383)
Sequence of Bile acid receptor (Homo sapiens) (Q96RI1 whole entry, looked up, the tested form may be a part): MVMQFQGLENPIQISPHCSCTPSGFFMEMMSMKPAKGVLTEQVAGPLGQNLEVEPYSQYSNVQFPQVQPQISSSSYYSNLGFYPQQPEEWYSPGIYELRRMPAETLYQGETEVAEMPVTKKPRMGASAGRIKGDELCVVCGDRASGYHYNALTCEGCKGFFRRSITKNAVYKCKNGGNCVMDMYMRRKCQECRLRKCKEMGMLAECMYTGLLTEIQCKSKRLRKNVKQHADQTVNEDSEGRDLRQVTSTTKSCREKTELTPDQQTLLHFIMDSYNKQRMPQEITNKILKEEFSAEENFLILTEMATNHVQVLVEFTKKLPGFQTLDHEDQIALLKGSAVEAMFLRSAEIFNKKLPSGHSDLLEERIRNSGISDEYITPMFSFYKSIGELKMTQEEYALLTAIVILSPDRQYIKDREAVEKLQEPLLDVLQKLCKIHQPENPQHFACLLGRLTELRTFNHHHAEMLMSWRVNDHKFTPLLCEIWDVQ
Method in brief: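 Human kidney HEK293T cells carried FXR/SRC-1 fragment-complementation constructs. Compounds were added and incubated 8 h. Reporter reassembly upon receptor–co-activator interaction was then quantified by fluorescence, with curves fitted in the positive direction relative to DMSO.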

Measured: AC50

Sequence of Fatty acid synthase (Homo sapiens) (P49327 whole entry, looked up): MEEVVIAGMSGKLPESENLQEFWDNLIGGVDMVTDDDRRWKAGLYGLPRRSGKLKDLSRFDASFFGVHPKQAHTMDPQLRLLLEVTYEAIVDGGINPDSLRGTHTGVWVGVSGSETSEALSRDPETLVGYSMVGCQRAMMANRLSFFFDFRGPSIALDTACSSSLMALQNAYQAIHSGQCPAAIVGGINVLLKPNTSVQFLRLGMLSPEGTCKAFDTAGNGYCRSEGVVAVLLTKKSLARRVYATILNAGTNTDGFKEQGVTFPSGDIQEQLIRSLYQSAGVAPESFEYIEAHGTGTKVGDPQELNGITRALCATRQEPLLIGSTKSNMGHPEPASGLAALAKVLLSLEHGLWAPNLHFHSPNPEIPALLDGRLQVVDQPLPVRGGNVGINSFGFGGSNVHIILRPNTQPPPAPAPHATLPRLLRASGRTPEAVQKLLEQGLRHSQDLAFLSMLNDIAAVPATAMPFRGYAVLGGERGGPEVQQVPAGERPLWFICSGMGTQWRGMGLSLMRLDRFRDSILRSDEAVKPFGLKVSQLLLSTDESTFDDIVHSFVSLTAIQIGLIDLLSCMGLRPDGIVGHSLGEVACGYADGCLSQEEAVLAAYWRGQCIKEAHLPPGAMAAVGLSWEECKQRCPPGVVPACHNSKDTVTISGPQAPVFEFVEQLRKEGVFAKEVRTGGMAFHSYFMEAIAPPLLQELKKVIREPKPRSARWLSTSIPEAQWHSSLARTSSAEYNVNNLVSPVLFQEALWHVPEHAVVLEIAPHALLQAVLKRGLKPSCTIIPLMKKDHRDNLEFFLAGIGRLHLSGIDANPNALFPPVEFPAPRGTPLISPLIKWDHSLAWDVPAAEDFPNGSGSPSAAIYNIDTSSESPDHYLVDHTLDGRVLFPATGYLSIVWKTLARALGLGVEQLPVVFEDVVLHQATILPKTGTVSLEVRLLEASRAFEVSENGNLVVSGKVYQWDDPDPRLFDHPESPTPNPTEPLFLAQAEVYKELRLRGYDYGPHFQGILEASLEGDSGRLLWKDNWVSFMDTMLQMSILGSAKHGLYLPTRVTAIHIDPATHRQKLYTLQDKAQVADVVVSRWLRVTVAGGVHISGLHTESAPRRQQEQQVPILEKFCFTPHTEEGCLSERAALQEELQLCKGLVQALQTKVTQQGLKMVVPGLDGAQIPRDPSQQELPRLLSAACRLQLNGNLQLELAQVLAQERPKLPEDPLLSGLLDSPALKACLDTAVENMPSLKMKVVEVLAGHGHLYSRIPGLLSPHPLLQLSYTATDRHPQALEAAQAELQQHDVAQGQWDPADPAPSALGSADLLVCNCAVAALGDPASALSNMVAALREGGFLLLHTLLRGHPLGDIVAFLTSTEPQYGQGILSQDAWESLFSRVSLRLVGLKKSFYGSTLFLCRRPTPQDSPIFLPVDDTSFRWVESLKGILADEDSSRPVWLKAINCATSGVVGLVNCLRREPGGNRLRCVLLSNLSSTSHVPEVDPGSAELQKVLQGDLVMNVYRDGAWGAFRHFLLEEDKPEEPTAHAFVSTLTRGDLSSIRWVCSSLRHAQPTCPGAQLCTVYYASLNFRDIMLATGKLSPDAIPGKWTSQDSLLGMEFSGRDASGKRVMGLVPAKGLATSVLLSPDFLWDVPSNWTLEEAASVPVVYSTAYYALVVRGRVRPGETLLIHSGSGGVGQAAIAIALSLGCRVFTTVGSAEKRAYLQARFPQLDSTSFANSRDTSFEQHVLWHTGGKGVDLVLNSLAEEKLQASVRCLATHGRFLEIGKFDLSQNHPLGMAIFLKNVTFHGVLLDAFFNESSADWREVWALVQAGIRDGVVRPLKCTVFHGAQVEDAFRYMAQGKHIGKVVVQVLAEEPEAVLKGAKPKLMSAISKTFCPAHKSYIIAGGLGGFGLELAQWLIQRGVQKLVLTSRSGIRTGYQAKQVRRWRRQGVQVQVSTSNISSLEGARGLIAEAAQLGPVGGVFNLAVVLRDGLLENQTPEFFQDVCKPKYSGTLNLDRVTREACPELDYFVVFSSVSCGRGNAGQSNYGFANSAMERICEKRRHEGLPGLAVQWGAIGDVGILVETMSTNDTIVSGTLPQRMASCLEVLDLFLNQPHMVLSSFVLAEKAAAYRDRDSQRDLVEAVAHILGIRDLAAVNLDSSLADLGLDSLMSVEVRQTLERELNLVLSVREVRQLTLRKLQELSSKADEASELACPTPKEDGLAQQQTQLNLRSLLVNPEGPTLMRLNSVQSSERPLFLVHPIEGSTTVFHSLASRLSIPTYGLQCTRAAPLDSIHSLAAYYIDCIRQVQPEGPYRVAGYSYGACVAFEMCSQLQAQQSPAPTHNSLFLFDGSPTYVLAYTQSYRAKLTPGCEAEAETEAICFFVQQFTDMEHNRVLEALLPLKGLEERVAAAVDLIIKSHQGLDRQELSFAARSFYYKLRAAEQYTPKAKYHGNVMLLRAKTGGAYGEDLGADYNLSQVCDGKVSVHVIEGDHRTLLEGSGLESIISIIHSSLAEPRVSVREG

Cn1c(-c2ccccc2)cc(-c2ccccc2)[n+]1C
active: [6] 11.7 µM | [8] 50 µM
inactive: [1] | [2] | [3] | [4] | [5] | [7]

CC(C)(C)C(=O)C(Oc1ccc(Cl)cc1)n1cncn1 (stereo not drawn)
active: [9] 58.9 µM | [10] 21.6 µM | [11] 21 µM | [13] 21.2 µM | [15] 21.7 µM | [16] 41.2 µM | [17] 3.12 µM | [6] 50 µM
inactive: [1] | [3] | [4] | [12] | [14] | [5] | [7]

Cc1ccc(N=CN(C)C=Nc2ccc(C)cc2C)c(C)c1
inactive: [3] | [4] | [5] | [6]
active: [1] 50 µM | [2] 80.8 µM and 31.9 µM

COCC(C)N(C(=O)CCl)c1c(C)csc1C (stereo not drawn)
inactive: [18] | [1] | [2] | [3] | [4] | [5] | [6]

O=c1n(Cl)c(=O)n(Cl)c(=O)n1Cl
inactive: [1] | [2] | [3] | [4] | [5] | [6] | [7]

OC(c1ccc(Cl)cc1)(c1ccc(Cl)cc1)C(Cl)(Cl)Cl
active: [5] 50 µM | [6] 34.8 µM
inactive: [3] | [4]

O=C(O)c1c(Cl)ccc2cc(Cl)cnc12
inactive: [18] | [1] | [2] | [3] | [4] | [5] | [6] | [7] | [8]

CO/N=C(/C1=NOCCO1)c1ccccc1Oc1ncnc(Oc2ccccc2Cl)c1F
inactive: [1] | [3] | [4] | [7]
active: [18] 12.4 µM | [5] 50 µM | [6] 62.7 µM

Clc1nc(Cl)nc(Nc2ccccc2Cl)n1
active: [14] 2.71 µM
not listed: [8] | [18]
inactive: all other assays above

CC(C)Oc1cccc(NC(=O)c2ccccc2C(F)(F)F)c1
active: [9] 28.9 µM | [11] 13.7 µM | [13] 37.5 µM | [14] 7.26 µM | [17] 8.93 µM | [6] 65.2 µM | [7] 0.0398 µM
not listed: [18]
inactive: all other assays above

COc1cc(OC)nc(NC(=O)NS(=O)(=O)c2ncccc2OCC(F)(F)F)n1
active: [7] 0.223 µM
inactive: [18] | [2] | [3] | [4] | [5] | [6]

N#Cc1c[nH]cc1-c1cccc2c1OC(F)(F)O2
active: [6] 1.51 µM
inactive: [2] | [3] | [4] | [5] | [7] | [8]

CCCCC(O)(Cn1cncn1)c1ccc(Cl)cc1Cl (stereo not drawn)
inactive: [18] | [3] | [4] | [7]
active: [5] 87.4 µM | [6] 85.7 µM | [8] 35.4 µM

CC(C)NC(=O)N1CC(=O)N(c2cc(Cl)cc(Cl)c2)C1=O
active: [10] 10.3 µM | [11] 19 µM | [17] 16.9 µM | [6] 16.2 µM
inactive: [3] | [4] | [5] | [7]

CCOc1nc(F)cc2nc(S(=O)(=O)Nc3c(Cl)cccc3Cl)nn12
inactive: [1] | [2] | [3] | [4] | [5] | [6] | [7] | [8]

Nc1c(Cl)c(F)nc(OCC(=O)O)c1Cl
inactive: [2] | [3] | [4] | [5] | [6] | [7] | [8]

Clc1cccc(C(Cl)(Cl)Cl)n1
inactive: [18] | [1] | [2] | [3] | [4] | [5] | [6] | [7]

CCOP(=S)(OCC)Oc1nc(Cl)n(C(C)C)n1
active: [11] 35.8 µM | [17] 61.8 µM | [6] 30.5 µM
not listed: [1] | [2] | [8] | [15] | [16] | [18]
inactive: all other assays above

CSC(=O)c1c(C(F)F)nc(C(F)(F)F)c(C(=O)SC)c1CC(C)C
active: [2] 69.6 µM
inactive: [1] | [2] | [3] | [4] | [5] | [6] | [7]

N#CN=C1SCCN1Cc1ccc(Cl)nc1
active: [10] 50 µM
not listed: [2] | [15] | [16] | [18]
inactive: all other assays above

O=C1C2CC=CCC2C(=O)N1SC(Cl)(Cl)Cl (stereo not drawn)
active: [6] 70.9 µM
not listed: [1] | [2] | [9] | [12] | [13] | [14] | [18]
inactive: all other assays above
